This is an account of results in article PMC7862700, “An all-to-all approach to the identification of sequence-specific readers for epigenetic DNA modifications on cytosine”.

What all share (test): DAPPL (digital affinity profiling via proximity ligation, sequencing); 10 mM Tris-HCl pH 7.5, 50 mM NaCl, 1 mM DTT, 4% glycerol, room temperature, 30 min; GST-TFs on glutathione beads, 16-mer random dsDNA library, 0.1% formaldehyde crosslink after washing; high values mean tight binding
For one assay, the target named is T1, FEV (Homo sapiens, UniProt Q99581 1-238).
T1 sequence: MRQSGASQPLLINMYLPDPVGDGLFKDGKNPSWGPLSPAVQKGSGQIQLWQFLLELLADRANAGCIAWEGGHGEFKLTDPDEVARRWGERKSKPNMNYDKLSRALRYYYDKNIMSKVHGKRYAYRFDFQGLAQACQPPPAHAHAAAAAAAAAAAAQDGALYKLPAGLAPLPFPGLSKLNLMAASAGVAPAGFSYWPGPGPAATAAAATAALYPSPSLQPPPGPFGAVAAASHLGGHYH
Conditions: protein: recombinant; tags: N-terminal GST; dsDNA, one strand shown. The essentials: (§1)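 Beads coated with glutathione captured GST-fused human transcription factors that had been expressed in yeast, and the factors were then given DNA barcodes and pooled with a tag-only sample. The pools were incubated with 200 nmole of a random double-stranded 16-mer DNA library in Tris/NaCl/DTT/glycerol buffer for 30 min at room temperature, washed, crosslinked with 0.1% formaldehyde and proximity-ligated with BsaI/T4 ligase at 37 °C for 1 h. PCR amplification and Illumina NextSeq500 sequencing came last. Binding signal is each hexamer's read frequency for a factor divided by its frequency for the tag-only sample.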

The target in a further assay is ETV5 (Homo sapiens, UniProt P41161 1-510). Conditions: protein: recombinant; tags: N-terminal GST; dsDNA, one strand shown. The essentials:
as §1

Another assay has as its target HSF1 (Homo sapiens, UniProt Q00613 1-529). The settings on record: protein: recombinant; tags: N-terminal GST; chain copies: 3; dsDNA, one strand shown. The method, boiled down:
as §1

The target of another assay is T2, SPIC (Homo sapiens, UniProt Q8N5J4 1-248).
T2 sequence: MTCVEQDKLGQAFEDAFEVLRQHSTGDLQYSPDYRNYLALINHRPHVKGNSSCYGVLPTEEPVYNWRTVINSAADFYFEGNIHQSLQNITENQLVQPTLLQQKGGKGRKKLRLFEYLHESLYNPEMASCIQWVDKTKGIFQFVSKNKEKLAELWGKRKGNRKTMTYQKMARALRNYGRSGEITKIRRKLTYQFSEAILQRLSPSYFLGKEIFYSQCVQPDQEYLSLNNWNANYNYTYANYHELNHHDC
Conditions: protein: recombinant; tags: N-terminal GST; dsDNA, one strand shown. The method, boiled down: as §1

A further assay has as its target ELF4 (Homo sapiens, UniProt Q99607 1-663). Conditions: protein: recombinant; tags: N-terminal GST; dsDNA, one strand shown. The essentials:
as §1

Another assay addresses T3, ELK4 (Homo sapiens, UniProt P28324-2 1-405).
T3 sequence: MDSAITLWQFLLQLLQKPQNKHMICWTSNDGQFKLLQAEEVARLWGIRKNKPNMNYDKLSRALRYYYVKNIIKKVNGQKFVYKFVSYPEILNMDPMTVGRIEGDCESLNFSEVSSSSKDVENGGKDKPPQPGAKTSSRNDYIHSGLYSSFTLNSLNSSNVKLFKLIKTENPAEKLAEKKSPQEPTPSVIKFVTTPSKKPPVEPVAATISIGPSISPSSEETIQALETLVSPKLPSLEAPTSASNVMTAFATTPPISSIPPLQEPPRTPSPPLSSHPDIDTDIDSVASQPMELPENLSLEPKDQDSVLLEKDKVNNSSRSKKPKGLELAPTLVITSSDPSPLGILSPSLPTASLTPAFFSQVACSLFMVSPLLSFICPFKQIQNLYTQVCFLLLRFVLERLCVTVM
Conditions: protein: recombinant; tags: N-terminal GST; dsDNA, one strand shown. The essentials:
as §1

For the next assay, the target named is T4, ETV2 (Homo sapiens, UniProt O00321 1-342).
T4 sequence: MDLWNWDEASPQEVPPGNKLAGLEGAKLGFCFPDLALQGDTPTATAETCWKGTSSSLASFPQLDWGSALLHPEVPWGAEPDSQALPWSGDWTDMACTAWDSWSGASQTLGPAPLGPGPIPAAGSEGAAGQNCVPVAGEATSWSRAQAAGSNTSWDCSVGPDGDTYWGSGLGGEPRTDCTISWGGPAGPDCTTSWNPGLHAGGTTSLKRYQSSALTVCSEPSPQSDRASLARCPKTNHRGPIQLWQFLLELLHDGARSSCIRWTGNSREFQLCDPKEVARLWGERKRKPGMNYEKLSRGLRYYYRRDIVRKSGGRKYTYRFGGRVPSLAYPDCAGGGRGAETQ
The settings on record: protein: recombinant; tags: N-terminal GST; dsDNA, one strand shown. The essentials: as §1

A further assay has as its target T5, ELF3 (Homo sapiens, UniProt P78545 1-371).
T5 sequence: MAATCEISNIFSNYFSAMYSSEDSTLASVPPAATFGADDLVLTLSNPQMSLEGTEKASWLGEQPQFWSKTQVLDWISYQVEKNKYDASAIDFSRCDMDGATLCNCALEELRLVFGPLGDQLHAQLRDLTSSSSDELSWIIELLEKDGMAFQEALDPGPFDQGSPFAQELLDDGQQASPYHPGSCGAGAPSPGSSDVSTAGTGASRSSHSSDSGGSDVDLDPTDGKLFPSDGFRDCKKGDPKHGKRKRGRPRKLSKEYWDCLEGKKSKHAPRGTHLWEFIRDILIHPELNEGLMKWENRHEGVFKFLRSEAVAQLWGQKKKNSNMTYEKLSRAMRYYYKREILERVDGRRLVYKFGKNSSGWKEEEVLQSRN
The settings on record: protein: recombinant; tags: N-terminal GST; dsDNA, one strand shown. The method, boiled down:
as §1

Another assay deals with CRX (Homo sapiens, UniProt O43186 1-299). Conditions: protein: recombinant; tags: N-terminal GST; dsDNA, one strand shown. The essentials: as §1
Sequence of CRX (O43186 whole entry): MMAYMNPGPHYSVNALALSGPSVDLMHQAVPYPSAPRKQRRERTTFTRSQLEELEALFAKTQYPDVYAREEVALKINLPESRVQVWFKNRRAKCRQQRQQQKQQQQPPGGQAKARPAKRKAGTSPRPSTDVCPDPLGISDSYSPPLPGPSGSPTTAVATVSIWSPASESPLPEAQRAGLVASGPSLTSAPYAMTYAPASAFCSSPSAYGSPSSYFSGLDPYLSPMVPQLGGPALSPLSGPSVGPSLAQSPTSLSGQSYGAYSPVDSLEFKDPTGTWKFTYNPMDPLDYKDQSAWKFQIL
The next assay deals with ETV1 (Homo sapiens, UniProt P50549 1-477). The settings on record: protein: recombinant; tags: N-terminal GST; dsDNA, one strand shown. The essentials: as §1
Sequence of ETV1 (P50549 whole entry): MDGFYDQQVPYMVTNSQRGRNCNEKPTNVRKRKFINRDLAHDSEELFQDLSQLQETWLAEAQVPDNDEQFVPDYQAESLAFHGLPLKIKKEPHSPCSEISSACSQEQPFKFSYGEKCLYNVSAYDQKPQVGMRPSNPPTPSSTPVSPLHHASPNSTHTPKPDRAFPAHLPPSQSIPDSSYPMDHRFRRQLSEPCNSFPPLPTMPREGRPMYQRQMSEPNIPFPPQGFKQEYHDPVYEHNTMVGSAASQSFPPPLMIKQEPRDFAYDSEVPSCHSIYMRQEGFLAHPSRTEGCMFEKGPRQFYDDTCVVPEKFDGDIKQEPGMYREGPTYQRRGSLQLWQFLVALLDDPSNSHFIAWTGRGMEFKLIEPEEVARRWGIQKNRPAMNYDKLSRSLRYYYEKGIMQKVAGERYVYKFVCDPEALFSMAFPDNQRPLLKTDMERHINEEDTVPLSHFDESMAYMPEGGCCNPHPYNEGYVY

Sequence of HSF1 (Q00613 whole entry): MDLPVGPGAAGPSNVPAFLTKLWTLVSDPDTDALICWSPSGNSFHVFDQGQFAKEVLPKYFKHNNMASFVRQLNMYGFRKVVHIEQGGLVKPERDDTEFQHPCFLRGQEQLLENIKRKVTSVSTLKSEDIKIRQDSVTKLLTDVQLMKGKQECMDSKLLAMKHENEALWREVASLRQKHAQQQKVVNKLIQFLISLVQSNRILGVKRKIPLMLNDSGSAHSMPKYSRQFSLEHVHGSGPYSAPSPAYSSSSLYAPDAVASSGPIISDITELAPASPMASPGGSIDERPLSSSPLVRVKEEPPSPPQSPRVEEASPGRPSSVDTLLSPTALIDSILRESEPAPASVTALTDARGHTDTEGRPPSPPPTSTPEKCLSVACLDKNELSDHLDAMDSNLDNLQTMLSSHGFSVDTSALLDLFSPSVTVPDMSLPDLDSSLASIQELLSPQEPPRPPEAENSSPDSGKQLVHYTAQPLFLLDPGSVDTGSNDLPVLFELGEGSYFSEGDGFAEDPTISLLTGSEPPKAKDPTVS
Sequence of ETV5 (P41161 whole entry): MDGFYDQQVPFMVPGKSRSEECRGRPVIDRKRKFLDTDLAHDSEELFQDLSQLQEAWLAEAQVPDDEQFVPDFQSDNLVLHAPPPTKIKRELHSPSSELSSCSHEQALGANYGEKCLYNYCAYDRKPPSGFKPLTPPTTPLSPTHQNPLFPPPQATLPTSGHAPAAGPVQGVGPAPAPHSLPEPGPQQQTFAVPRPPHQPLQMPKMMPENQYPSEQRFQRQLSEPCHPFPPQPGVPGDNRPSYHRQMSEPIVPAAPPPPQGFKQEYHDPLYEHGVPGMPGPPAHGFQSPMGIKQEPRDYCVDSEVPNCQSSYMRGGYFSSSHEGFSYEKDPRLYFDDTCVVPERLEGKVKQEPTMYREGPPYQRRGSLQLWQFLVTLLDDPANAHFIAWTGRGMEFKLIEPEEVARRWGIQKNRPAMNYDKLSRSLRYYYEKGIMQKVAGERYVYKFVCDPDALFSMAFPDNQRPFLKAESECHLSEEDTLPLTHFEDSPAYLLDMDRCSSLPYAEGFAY
Sequence of ELF4 (Q99607 whole entry): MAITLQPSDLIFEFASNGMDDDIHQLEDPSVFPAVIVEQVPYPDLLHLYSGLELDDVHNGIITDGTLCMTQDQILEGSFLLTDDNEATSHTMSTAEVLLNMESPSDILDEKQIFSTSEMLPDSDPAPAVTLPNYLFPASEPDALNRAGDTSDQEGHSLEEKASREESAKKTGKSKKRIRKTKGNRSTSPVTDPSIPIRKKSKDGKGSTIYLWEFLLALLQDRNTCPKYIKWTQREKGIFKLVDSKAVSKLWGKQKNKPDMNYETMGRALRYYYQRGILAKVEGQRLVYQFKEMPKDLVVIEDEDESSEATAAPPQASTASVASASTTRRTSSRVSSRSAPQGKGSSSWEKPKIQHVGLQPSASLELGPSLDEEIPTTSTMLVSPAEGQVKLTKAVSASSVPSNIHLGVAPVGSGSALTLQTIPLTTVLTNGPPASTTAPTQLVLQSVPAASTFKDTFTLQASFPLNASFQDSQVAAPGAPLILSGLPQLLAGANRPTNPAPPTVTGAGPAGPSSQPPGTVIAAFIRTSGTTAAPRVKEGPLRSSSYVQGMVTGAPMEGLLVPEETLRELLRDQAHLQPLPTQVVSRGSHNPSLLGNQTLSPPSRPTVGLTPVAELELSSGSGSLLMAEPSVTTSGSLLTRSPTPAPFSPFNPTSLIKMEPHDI

TTTTGC: the binding signal with FEV is 1.3 fold enrichment (6-mer frequency, TF over GST control); with ETV5, 1.34 fold enrichment (6-mer frequency, TF over GST control); in the assay with HSF1, 1.36 fold enrichment (6-mer frequency, TF over GST control); with SPIC it was 1.25 fold enrichment (6-mer frequency, TF over GST control); with ELF4, 1.42 fold enrichment (6-mer frequency, TF over GST control); in the assay with ELK4, 1.3 fold enrichment (6-mer frequency, TF over GST control). The binding signal was 1.53 fold enrichment (6-mer frequency, TF over GST control) with ETV2; 1.34 fold enrichment (6-mer frequency, TF over GST control) with ELF3; 1.41 fold enrichment (6-mer frequency, TF over GST control) with CRX; 1.34 fold enrichment (6-mer frequency, TF over GST control) with ETV1.

Consider GCCCTA, for which the binding signal with FEV is 1.28 fold enrichment (6-mer frequency, TF over GST control); in the assay with ETV5, 1.16 fold enrichment (6-mer frequency, TF over GST control); in the assay with HSF1, 1.13 fold enrichment (6-mer frequency, TF over GST control); with SPIC it was 1.18 fold enrichment (6-mer frequency, TF over GST control); in the assay with ELF4 it was 1.24 fold enrichment (6-mer frequency, TF over GST control); in the assay with ELK4, 1.24 fold enrichment (6-mer frequency, TF over GST control). The binding signal in the assay with ETV2 was 1.06 fold enrichment (6-mer frequency, TF over GST control); with ELF3, 1.19 fold enrichment (6-mer frequency, TF over GST control); with CRX it was 1.27 fold enrichment (6-mer frequency, TF over GST control); in the assay with ETV1 it was 1.06 fold enrichment (6-mer frequency, TF over GST control).

For CTGGAA, the binding signal with FEV is 1.2 fold enrichment (6-mer frequency, TF over GST control); with ETV5 it was 1.29 fold enrichment (6-mer frequency, TF over GST control); with HSF1, 4.43 fold enrichment (6-mer frequency, TF over GST control); with SPIC it was 1.2 fold enrichment (6-mer frequency, TF over GST control); in the assay with ELF4 it was 1.23 fold enrichment (6-mer frequency, TF over GST control); with ELK4 it was 1.08 fold enrichment (6-mer frequency, TF over GST control). Further, the binding signal was 1.43 fold enrichment (6-mer frequency, TF over GST control) with ETV2; 1.11 fold enrichment (6-mer frequency, TF over GST control) with ELF3; 1.89 fold enrichment (6-mer frequency, TF over GST control) with CRX; 1.32 fold enrichment (6-mer frequency, TF over GST control) in the assay with ETV1.

Take AAGTAT: the binding signal with FEV was 1.34 fold enrichment (6-mer frequency, TF over GST control); in the assay with ETV5, 1.38 fold enrichment (6-mer frequency, TF over GST control); in the assay with HSF1, 1.38 fold enrichment (6-mer frequency, TF over GST control); in the assay with SPIC, 1.49 fold enrichment (6-mer frequency, TF over GST control); with ELF4, 1.4 fold enrichment (6-mer frequency, TF over GST control); with ELK4, 1.31 fold enrichment (6-mer frequency, TF over GST control). Also, the binding signal is 1.42 fold enrichment (6-mer frequency, TF over GST control) with ETV2; 1.35 fold enrichment (6-mer frequency, TF over GST control) with ELF3; 1.57 fold enrichment (6-mer frequency, TF over GST control) in the assay with CRX; 1.44 fold enrichment (6-mer frequency, TF over GST control) with ETV1.

For TGGTTT, the binding signal in the assay with FEV was 1.54 fold enrichment (6-mer frequency, TF over GST control); in the assay with ETV5, 1.71 fold enrichment (6-mer frequency, TF over GST control); in the assay with HSF1, 1.4 fold enrichment (6-mer frequency, TF over GST control); in the assay with SPIC it was 1.67 fold enrichment (6-mer frequency, TF over GST control); with ELF4, 1.54 fold enrichment (6-mer frequency, TF over GST control); with ELK4, 1.52 fold enrichment (6-mer frequency, TF over GST control). For the same sequence, the binding signal in the assay with ETV2 was 1.34 fold enrichment (6-mer frequency, TF over GST control); with ELF3 it was 1.5 fold enrichment (6-mer frequency, TF over GST control); with CRX it was 1.5 fold enrichment (6-mer frequency, TF over GST control); with ETV1 it was 1.69 fold enrichment (6-mer frequency, TF over GST control).

Consider TTACCA, for which the binding signal in the assay with FEV is 1.09 fold enrichment (6-mer frequency, TF over GST control); with ETV5, 1.04 fold enrichment (6-mer frequency, TF over GST control); in the assay with HSF1, 1.47 fold enrichment (6-mer frequency, TF over GST control); with SPIC, 1.09 fold enrichment (6-mer frequency, TF over GST control); in the assay with ELF4, 1.04 fold enrichment (6-mer frequency, TF over GST control); in the assay with ELK4, 1.04 fold enrichment (6-mer frequency, TF over GST control). For the same sequence, the binding signal is 1.13 fold enrichment (6-mer frequency, TF over GST control) with ETV2; 1.1 fold enrichment (6-mer frequency, TF over GST control) with ELF3; 1.74 fold enrichment (6-mer frequency, TF over GST control) in the assay with CRX; 1.05 fold enrichment (6-mer frequency, TF over GST control) in the assay with ETV1.

With ACATCC, the binding signal is 3.7 fold enrichment (6-mer frequency, TF over GST control) with FEV; 2.77 fold enrichment (6-mer frequency, TF over GST control) in the assay with ETV5; 1.06 fold enrichment (6-mer frequency, TF over GST control) with HSF1; 2.43 fold enrichment (6-mer frequency, TF over GST control) with SPIC; 2.28 fold enrichment (6-mer frequency, TF over GST control) with ELF4; 2.29 fold enrichment (6-mer frequency, TF over GST control) in the assay with ELK4. Further, the binding signal was 2.61 fold enrichment (6-mer frequency, TF over GST control) in the assay with ETV2; 2.38 fold enrichment (6-mer frequency, TF over GST control) with ELF3; 1.05 fold enrichment (6-mer frequency, TF over GST control) with CRX; 2.66 fold enrichment (6-mer frequency, TF over GST control) with ETV1.

On to GTATTA, for which the binding signal with FEV was 1.09 fold enrichment (6-mer frequency, TF over GST control); with ETV5, 1.14 fold enrichment (6-mer frequency, TF over GST control); in the assay with HSF1, 1.62 fold enrichment (6-mer frequency, TF over GST control); with SPIC, 1.04 fold enrichment (6-mer frequency, TF over GST control); with ELF4, 1.08 fold enrichment (6-mer frequency, TF over GST control); in the assay with ELK4, 1.14 fold enrichment (6-mer frequency, TF over GST control). The binding signal was 1.2 fold enrichment (6-mer frequency, TF over GST control) in the assay with ETV2; 1.09 fold enrichment (6-mer frequency, TF over GST control) with ELF3; 2.49 fold enrichment (6-mer frequency, TF over GST control) with CRX; 1.13 fold enrichment (6-mer frequency, TF over GST control) with ETV1.
